{
  "source": "PubChem BioAssay (Tox21)",
  "note": "Activity calls are given as the source filed them. Calls follow the shape of the dose curve; as a rule, active = well fitted inhibition curve with a large enough effect in the repeat runs (not every such curve was filed as active); inconclusive = weak or mixed curves; inactive = flat fitted curve, though single readings scatter.",
  "data": [
    {"molecular_target": "Thyrotropin-releasing hormone receptor (Homo sapiens) (UniProt P34981)", "sequence (P34981 whole entry, looked up)": "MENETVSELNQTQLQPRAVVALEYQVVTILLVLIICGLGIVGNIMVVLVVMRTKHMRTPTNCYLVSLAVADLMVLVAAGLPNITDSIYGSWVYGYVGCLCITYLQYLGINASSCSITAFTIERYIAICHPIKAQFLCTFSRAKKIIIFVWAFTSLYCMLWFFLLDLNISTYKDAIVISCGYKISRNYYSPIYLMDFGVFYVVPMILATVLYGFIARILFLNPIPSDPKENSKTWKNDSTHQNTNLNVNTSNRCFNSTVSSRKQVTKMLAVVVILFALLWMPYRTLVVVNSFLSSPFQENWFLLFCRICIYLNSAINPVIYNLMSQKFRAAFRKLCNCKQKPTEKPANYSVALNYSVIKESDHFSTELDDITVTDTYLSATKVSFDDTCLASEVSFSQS", "assay": "qHTS assay to identify small molecule antagonists of the thyrotropin-releasing hormone receptor (TRHR) signaling pathway (AID 1346877)", "conditions": "TRHR-HEK293, TRH-induced calcium fluorescence, antagonist mode; series mostly up to 51.3 µM", "text": "National Center for Advancing Translational Sciences [NCATS]\nNIH Chemical Genomics Center [NCGC]\nU.S. Environmental Protection Agency [EPA]\nNational Institutes of Environmental Health Sciences [NIEHS]\nNational Toxicology Program [NTP]\nU.S. Food and Drug Administration [FDA]\nThyrotropin-releasing hormone (TRH) receptor (TRHR) is a G-protein-coupled receptor which binds the tripeptide thyrotropin releasing hormone. TRHR is found in the brain and, when bound by TRH, acts (through phospholipase C) to increase intracellular inositol trisphosphate. It plays a crucial role in the anterior pituitary where it controls the synthesis and secretion of thyroid stimulating hormone and prolactin. The TRHR-Hek293 assay is a cell-based assay, and it has the potential to screen G protein-coupled receptors. A compound/drug can either activate (agonist) or suppress (antagonist) GPCRs that can be monitored by levels of intracellular calcium. In this assay, the Tox21 10K compound library was screened to identify potential TRHR antagonists.\nTox21 Assay Protocol Summary:\nThe TRHR-Hek293 cells were dispensed at 1500cells/4uL/well in 1536-well black-clear bottom plates using a Multidrop dispenser. After the assay plates were incubated at a 37 C/5% CO2 incubator for 18 hours, 4 uL of Dye-Loading Solution was added to each well. The plates were incubated at 37 C for 2 hours. For agonist mode, 23 nL of compounds dissolved in DMSO, positive controls or DMSO only was transferred to the assay plate by a pin tool. The fluorescence intensity in the plates was measured using FDSS 7000EX kinetic plate reader for 3 min at 1 sec intervals. For antagonist mode, 23 nL of compounds dissolved in DMSO, positive controls or DMSO only was transferred to the assay plate by a pin tool. After 5 min incubation at room temperature, 1 uL of TRH was added on the top of the cell/compound mixtures to achieve a final agonist concentration of 1 nM. The fluorescence intensity in the plates was measured using FDSS 7000EX kinetic plate reader for 3 min at 1 sec intervals. Each test compound was measured at 15 concentrations and in triplicates.", "values": [
      {"smiles": "CCCCCCCCN", "outcome": "inactive"},
      {"smiles": "CC(C)=CCC/C(C)=C/CC/C(C)=C/C(=O)OCC(=O)[C@@]1(O)CC[C@H]2[C@@H]3CCC4=CC(=O)C=C[C@]4(C)[C@H]3[C@@H](O)C[C@@]21C", "outcome": "inactive"},
      {"smiles": "CC1=Nc2ccc3ccccc3c2C1(C)C", "outcome": "inactive"},
      {"smiles": "CCc1ccccc1", "outcome": "inactive"},
      {"smiles": "N#CCc1ccc(Cl)cc1Cl", "outcome": "inactive"},
      {"smiles": "Oc1c(I)cc(I)c2cccnc12", "outcome": "inactive"},
      {"smiles": "O=C(O)CCCCCCCCCCCBr", "outcome": "inactive"},
      {"smiles": "CN1C(=O)c2ccccc2C1=O", "outcome": "inactive"},
      {"smiles": "CC(C)C[C@H](NC(=O)[C@H](CCc1ccccc1)NC(=O)CN1CCOCC1)C(=O)N[C@@H](Cc1ccccc1)C(=O)N[C@@H](CC(C)C)C(=O)[C@@]1(C)CO1", "outcome": "inactive"},
      {"smiles": "CCCC(C(=O)OCCN(CC)CC)(c1ccccc1)c1ccccc1", "outcome": "inactive"},
      {"smiles": "c1ccc2c(c1)CCc1ccccc1N2", "outcome": "inactive"},
      {"smiles": "CCCCCCCC/C=C\\CCCCCCCCO", "outcome": "inactive"},
      {"smiles": "O=C1Cc2cc(Cl)ccc2N1", "outcome": "inactive"},
      {"smiles": "CCn1cc(C(=O)O)c(=O)c2cc(F)c(N3CCNCC3)cc21", "outcome": "inactive"},
      {"smiles": "C=C(C)CCCC(C)CCO", "note": "(stereo not given)", "outcome": "inactive"},
      {"smiles": "CN1C(=O)OC(C)(C)C1=O", "outcome": "inactive"},
      {"smiles": "CC1=C(CC=O)C(C)(C)CCC1", "outcome": "inactive"},
      {"smiles": "NC(=O)c1ccncc1", "outcome": "inactive"},
      {"smiles": "COC(=O)c1nc(Cl)c(Cl)nc1N", "outcome": "inactive"},
      {"smiles": "CC(=O)OCC[N+](C)(C)C", "outcome": "inactive"},
      {"smiles": "Cc1ccco1", "outcome": "inactive"},
      {"smiles": "CCCCN(CCN(CCCC)C(=O)N1CCOCC1)C(=O)N1CCOCC1", "outcome": "inactive"},
      {"smiles": "CCCCCCCCC(CCCCCC)C(=O)O", "note": "(stereo not given)", "outcome": "inactive"},
      {"smiles": "OC[C@H]1O[C@@H](n2cnc3c(=S)nc[nH]c32)[C@H](O)[C@@H]1O", "outcome": "inactive"},
      {"smiles": "Brc1cc(Br)c(Oc2cc(Br)c(Br)cc2Br)cc1Br", "outcome": "inactive"},
      {"smiles": "CC(=O)NC1(c2cccc(F)c2)CCN(CC[C@@]2(c3ccc(Cl)c(Cl)c3)CN(c3ccccc3)C(=O)CO2)CC1", "outcome": "inactive"},
      {"smiles": "O=C1c2ccccc2C(=O)c2c(O)c(O)cc(O)c21", "outcome": "inactive"},
      {"smiles": "O=C(O)c1cccc(-c2noc(-c3ccccc3F)n2)c1", "outcome": "inactive"},
      {"smiles": "O=C1c2ccccc2C(=O)C1(O)O", "outcome": "inactive"},
      {"smiles": "CCCC(=O)C(=O)O", "outcome": "inactive"},
      {"smiles": "COc1ccc(OC(=O)N(CC(=O)O)Cc2ccc(OCCc3nc(-c4ccccc4)oc3C)cc2)cc1", "outcome": "inactive"},
      {"smiles": "C[C@H]1c2cccc(O)c2C(O)=C2C(=O)[C@]3(O)C(O)=C(C(N)=O)C(=O)[C@@H](N(C)C)[C@@H]3[C@@H](O)[C@@H]21", "outcome": "inactive"},
      {"smiles": "COC(=O)CCS", "outcome": "inactive"},
      {"smiles": "CN(C)CCC=C1c2ccccc2C=Cc2ccccc21", "outcome": "inactive"},
      {"smiles": "OCCOCC#CCOCCO", "outcome": "inactive"},
      {"smiles": "O=C(OCC(O)CO)c1ccccc1Nc1ccnc2cc(Cl)ccc12", "note": "(stereo not given)", "outcome": "inactive"},
      {"smiles": "CC(C)(c1ccccc1)c1ccccc1", "outcome": "inactive"},
      {"smiles": "CC(O)c1ccccc1", "note": "(stereo not given)", "outcome": "inactive"},
      {"smiles": "O=C(CCCN1CC=C(n2c(=O)[nH]c3ccccc32)CC1)c1ccc(F)cc1", "outcome": "inactive"},
      {"smiles": "COC(=O)CS", "outcome": "inactive"}
    ]}
  ]
}
